LMNA splice mod: LMNA splicing modulation; HeLa LMNA splicing GFP/RFP minigene ratio, 48 h; Potency, µM (doses to about 46.1 µM), for the others: top-dose ratio change, negative = inhibition, hits mostly inhibitors; 0.01% of 200,000 active; AID 1487; active = well fitted inhibition curve with a large enough effect in the signal ratio, with a control signal flat, not every such curve was filed as active; inconclusive = small, poorly fitted or top-dose-only effect, or effect the other way, or a change in a side signal; the % refers to the signal ratio; note: potency is the fitted concentration of half-maximal effect
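S3 HeLa stable clones carrying a lamin A-EGFP splicing minigene plus DsRed2 were seeded at 600 cells/well in Opti-MEM with 2% FBS, pin-dosed and incubated 48 h at 37°C. Acumen cytometry (488 nm) gave the GFP/RFP total-intensity ratio.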
PNC inhibitor: inhibitors of perinucleolar compartment assembly; PC3M PTB-GFP, PNC prevalence imaging, 16 h; stronger effect = lower value; activity change (PNC), negative = inhibition, % at 10 µM; 3.1% of 140,000 active; AID 2417;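 active = readout at or below -70, meaning at least 70% loss of cells showing the perinucleolar compartment, a nuclear body marking cancer cells; inconclusive = readout between -30 and a set limit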;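 note: plate controls were DMSO wells for no effect and camptothecin positive control wells for full effect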
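Read-out is percentage of cells bearing a perinucleolar compartment, from automated 20x imaging of fixed, Hoechst-stained PC3M PTB-GFP cells. Cells were seeded 4 h, then exposed 16 h to compound (23 nl of library stock) in duplicate plates.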
ALDH1A1 inh: inhibitors of human aldehyde dehydrogenase 1A1; P00352; Purified ALDH1A1, NADH fluorescence, propionaldehyde substrate; Potency, µM (titrated, usually from 75.3 µM), without a hit: at the top dose activity, negative = inhibition, most hits filed as inhibitors; 7.3% of 220,000 active;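 note: potency is the fitted concentration of half-maximal effect; plate controls were no enzyme wells and a reference inhibitor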
Target sequence (P00352 whole entry, looked up): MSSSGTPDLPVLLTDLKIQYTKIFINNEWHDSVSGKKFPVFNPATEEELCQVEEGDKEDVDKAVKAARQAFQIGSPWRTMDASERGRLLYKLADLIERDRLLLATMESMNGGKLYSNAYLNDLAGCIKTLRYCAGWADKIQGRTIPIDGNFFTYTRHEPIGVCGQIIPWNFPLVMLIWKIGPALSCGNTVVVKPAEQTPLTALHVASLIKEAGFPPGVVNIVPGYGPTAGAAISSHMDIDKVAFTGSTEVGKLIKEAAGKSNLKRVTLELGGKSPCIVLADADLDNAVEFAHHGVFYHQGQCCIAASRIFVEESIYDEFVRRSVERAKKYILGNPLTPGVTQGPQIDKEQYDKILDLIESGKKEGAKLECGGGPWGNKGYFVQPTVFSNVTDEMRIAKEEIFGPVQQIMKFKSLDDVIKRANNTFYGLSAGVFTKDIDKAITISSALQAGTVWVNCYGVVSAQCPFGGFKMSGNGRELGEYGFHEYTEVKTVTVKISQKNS
KinaseGlo FLuc: blocks Kinase-Glo luciferase, a counter-screen artifact; Q27757; Kinase-Glo luciferase, ATP luminescence, 8 min; Potency, µM (titrated, usually from 38.3 µM), inactives show at the highest dose activity change, negative = inhibition, hits mostly inhibitors; 0.28% of 200,000 active; AID 1379; active = well fitted inhibition curve with a large enough effect; inconclusive = small, poorly fitted or top-dose-only effect; note: potency is the fitted concentration of half-maximal effect; nearly all actives have a fitted effect of over 60% in size
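Inhibition of Kinase-Glo luciferase light generation was assessed at 10 uM ATP in pH 7.2 imidazole buffer, with luminescence measured after eight minutes at ambient temperature.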
HPGD inh: HPGD (human) dehydrogenase inhibition. P15428. purified HPGD, NADH fluorescence kinetic, PGE2 substrate. Potency, µM, for inactives: top-dose activity change, negative = inhibition, actives largely listed as inhibitors. 4.3% of 150,000 active. AID 894; note: potency is the fitted concentration of half-maximal effect
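20 nM HPGD preincubated 15 min at room temperature with compound in 50 mM Tris-HCl pH 8, 0.01% Tween 20. Started with 1 mM NAD+ and 30 uM prostaglandin E2; NADH fluorescence (360/450 nm) read 5 times over 30-s intervals, last minus first.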
* = called active by the depositor; ? = inconclusive; / = not tested or not shown; [ ] = remark or other dose. Shown are actives, neighbours in structure and some others; about 10% of the full set was active somewhere. Unless noted, calls come from the whole dose curve; as a rule, active = well fitted inhibition curve with a large enough effect (not every such curve was filed as active); inconclusive = small, poorly fitted or top-dose-only effect, or another doubt; inactive = no such curve, though single readings can be large or run the other way. Unless noted, % is set by controls: 0 for no effect and ±100 for the full control effect.

SMILES	LMNA splice mod	PNC inhibitor	ALDH1A1 inh	KinaseGlo FLuc	HPGD inh
O=C(c1ccc(Br)s1)N1CCCC1	-10.8%	?	-12.7%	-3.0%	14.1µM*
Cc1cc2nnc(SC3CCCCN(C(=O)c4ccc(F)cc4)C3=O)n2c2ccccc12 (centres undefined)	-2.4%	-8.1	17.8µM*	-7.3%	?
Cc1ccc2cc(C#N)c(SCC(=O)NCc3ccco3)nc2c1	11.6%	-82.4*	?	9.9%	-15.6%
Cc1ccc(NC(=O)c2cc(NC(=O)c3ccccc3C(=O)O)ccc2N2CCCCC2)cc1	/	/	-9.5%	-3.9%	/
COC(=O)c1cc(CNC(=O)c2cccc(Cl)c2Cl)ccc1OC	?	-2.6	11.2%	0.4%	?
O=C(C1CCCO1)N1N=C(c2ccc(Br)cc2)CC1c1ccco1 (centres undefined)	?	-88.7*	-9.3%	0.7%	-8.7%
COc1ccc2c(-c3ccccc3)cc(=O)[nH]c2c1	?	?	?	-1.5%	?
COc1ccc(O[C@H]2C=C[C@@H](c3ccccc3)O[C@H]2CO/N=C2/c3cc(OC)ccc3O[C@@H](c3cccc(OC)c3)[C@H]2O)cc1	/	/	5.3%[13.5 µM]	/	/
CCOc1cccc(C(=O)Nc2nnc(-c3ccco3)s2)c1	2.5%	-25.1	?	-4.6%	?
COc1ncnc2c1oc1nc(CC(C)C)c3c(c12)CC(C)(C)OC3	-8.3%	-5.3	1µM*	-4.9%	-9.4%
Cc1cccc(OCC(=O)Nc2nnc(-c3ccco3)s2)c1	-13.4%[46 µM]	/	31.6µM*	2.4%	/
CCN(CC)c1ccc(/C=N/NC(=O)Cc2cccs2)cc1	-3.2%	20.4	?	-0.1%	?
O=C(Nc1ccccc1)N1CC[C@@]2(CCCN(C(=O)c3csnn3)C2)C1	/	/	-7.5%	-4.7%	-8.4%
COc1ccc(NC(=S)Nn2cnnc2)cc1OC	14.2%[46 µM]	/	3.98µM*	0.9%	/
CCOc1ccc(C2C(C#N)=C(N)Oc3cc(C)oc(=O)c32)cc1 (centres undefined)	0.5%[46 µM]	/	8.91µM*	-5.2%	/
CCCC[C@@H](C=O)NC(=O)[C@H](CC(C)C)NC(=O)[C@H](CC(C)C)NC(C)=O	/	/	-3.1%	1.2%[39.9 µM]	0.4%
CCN(CC)C(=O)c1scc2c1OCCO2	0.7%	37.5	15.8%	-5.4%	-16.3%
CCOc1ccc(NC(=O)c2c(OC)cccc2OC)cc1	/	/	-2.6%	2.8%	/
Cc1cc(-n2c(C)cc(C(=O)CSc3nnnn3-c3ccc(Cl)cc3)c2C)no1	-11.9%	-100.0*	8.3%	1.2%	-15.9%
CCn1c(SCC(=O)N/N=C(\C)c2ccco2)nnc1-c1ccccc1	?	/	11.2µM*	-0.2%	/
COc1cc(OC)cc(C(=O)NCCc2csc(-c3ccc(C(F)(F)F)cc3)n2)c1	-20.8%[46 µM]	/	/	/	/
COC(=O)/C(Cc1cc(Br)c(OC)c(Br)c1O)=N/O	/	/	-6.6%	-0.5%	-8.8%
O=C(NC1CCCC1)C1CCC(CNS(=O)(=O)c2cccs2)CC1 (centres undefined)	-8.2%	4.2	22.4µM*	-2.2%	22.4µM*
COc1ccc2nc(NC(=O)c3cc(C)oc3C)sc2c1	6.6%	102.9	-8.4%	12.6µM*	?
CC1CCCC(C)N1C(=O)CSc1nnnn1-c1cccc2c1CCCC2 (centres undefined)	3.2%	?	28.2µM*	-0.1%	-15.6%
SMILES	LMNA splice mod	PNC inhibitor	ALDH1A1 inh	KinaseGlo FLuc	HPGD inh
CCOc1cc(/C=C2/C(=O)N(c3ccccc3)N=C2C)ccc1OC(=O)c1cccs1	2.1%	75.0	?	-3.4%	20µM*
CC(C)N(C(=O)c1sc2cc([N+](=O)[O-])ccc2c1Cl)C(C)C	1.6%	17.5	?	-7.0%	28.2µM*
O=C(NC1CCCCC1)c1nn2c(C(F)(F)F)cc(-c3ccco3)nc2c1Br	6.6%	-24.4	22.4µM*	-4.9%	-11.9%
O=C(c1cnccn1)N1CCC[C@@]2(CCN(C(c3ccccc3)c3ccccc3)C2)C1	/	/	1.9%	0.8%	-9.3%
Cc1ccc(S(=O)(=O)N[C@H]2COC(=O)C/C=C\[C@@H](C)COC(=O)C/C=C\[C@@H]2C)cc1	/	/	-14.8%[13.5 µM]	/	/
O=C(COc1ccc(Br)cc1)NNC(=S)NC(=O)c1ccccc1[N+](=O)[O-]	?	8.9	-8.4%	-5.2%	-3.9%
COc1cccc(S(=O)(=O)Nc2cccc(C(=O)N3CCCCCC3)c2)c1	?	-2.0	14.1µM*	-3.1%	-13.6%
CCC(C)OC(=O)c1cc(C)nc2c(Br)cc(Br)cc12 (centres undefined)	-1.1%	-100.0*	-0.7%	-0.7%	-7.1%
COc1cc(/C=N/NC(=S)N/N=C/c2cc(OC)c(OC)c(OC)c2)cc(OC)c1OC	-14.5%	-109.4*	-4.3%	-7.4%	?
N#Cc1ccc(CN2CCCC3(CCN(C(=O)c4ccncc4)CC3)C2)cc1	/	/	-1.6%	-3.2%	-4.0%
COC(=O)N/N=C\c1cccc(OC(=O)c2cccs2)c1	/	/	-8.1%	-1.9%	/
